Source: PubChem BioAssay
Only some compounds are listed: those with a hit (about 12% of all), similar ones and a draw of the others.
G9a block: blocks human histone lysine methyltransferase G9a. AID 504332. Potency, µM (titrated, usually from 102 µM), for the others: top-dose activity, negative = inhibition, most hits filed as inhibitors. actives 8.8% (n = 350,000). Q96KQ7. G9a H3K9 monomethylation, AlphaScreen, 2 h; note: % is set by controls: 0 for no effect and ±100 for the full control effect; nearly all actives have a fitted effect of over 75% in size
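Enzyme 20 nM + cpd, 15 min RT; add b-H3K9 pep 500 nM / SAM 20 uM; 2 h RT; anti-H3K9me1 Ab 0.5 ug/mL + SA donor / anti-rabbit acceptor beads 20 ug/mL each, 10 min; AlphaScreen read.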
Sfp PPTase inh: inhibitors of Bacillus subtilis Sfp phosphopantetheinyl transferase. actives 3.5% (n = 310,000). Biochemical Sfp PPTase activity, qHTS. Potency, µM, inactives show largest response in the series, negative = inhibition, most hits filed as inhibitors. Q9F4F7;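 note: the enzyme is Sfp with the accession as filed and its product quenches rhodamine fluorescence; 0% = enzyme reaction without inhibitor and -100% = no enzyme wells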
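Reaction rates are the 30-min fluorescence difference (ex 525, em 598 nm) in wells containing 15 nM Sfp, 5 uM rhodamine-CoA and 12.5 uM BHQ-2-YbbR at pH 7.6 with 10 mM MgCl2.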
HP1b binding inh: HP1-beta chromodomain-methylated histone interaction inhibition; AID 540317; actives 0.56% (n = 390,000); Potency, µM (top dose mostly 114 µM), for inactives: at the highest dose activity change, negative = inhibition, most hits filed as inhibitors; AlphaScreen HP1-beta / biotin-H3K9me3 peptide binding; note: nearly all actives have a fitted effect of over 70% in size
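HP1-beta protein (50 nM final) preincubated 30 min at room temperature with biotinylated H3(1-18)K9me3 peptide (50 nM) in PBS pH 7.4, 0.01% Tween-20, then compound added for 30 min. AlphaScreen streptavidin donor/nickel chelate acceptor beads (10 ug/mL final), 30 min dark, luminescence read.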
BAZ2B block: blocks human BAZ2B; Potency, µM (top dose mostly 114 µM), for inactives: top-dose activity change, negative = inhibition, actives largely listed as inhibitors; AlphaScreen BAZ2B-H3K14Ac peptide displacement; AID 504333; actives 4.4% (n = 360,000); Q9UIF8; note: % is set by controls: 0 for no effect and ±100 for the full control effect; nearly all actives have a fitted effect of over 60% in size
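Protein-peptide AlphaScreen: BAZ2B 50 nM, b-H3K14Ac 50 nM, 1x PBS pH 7.4 + 0.01% Tween-20. Preincubation 30 min RT; cpd 30 min RT (top 110 uM); beads 20 min RT, light-protected.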
L3MBTL1 block: inhibitors of human L3MBTL1 | Q9Y468 | AlphaScreen L3MBTL1–H3K9me1 peptide binding | Potency, µM (doses to about 57.1 µM), for inactives: at the top dose activity, negative = inhibition, most hits filed as inhibitors | actives 0.66% (n = 230,000); note: % is set by controls: 0 for no effect and ±100 for the full control effect; nearly all actives have a fitted effect of over 60% in size
Target sequence (Q9Y468 whole entry, looked up): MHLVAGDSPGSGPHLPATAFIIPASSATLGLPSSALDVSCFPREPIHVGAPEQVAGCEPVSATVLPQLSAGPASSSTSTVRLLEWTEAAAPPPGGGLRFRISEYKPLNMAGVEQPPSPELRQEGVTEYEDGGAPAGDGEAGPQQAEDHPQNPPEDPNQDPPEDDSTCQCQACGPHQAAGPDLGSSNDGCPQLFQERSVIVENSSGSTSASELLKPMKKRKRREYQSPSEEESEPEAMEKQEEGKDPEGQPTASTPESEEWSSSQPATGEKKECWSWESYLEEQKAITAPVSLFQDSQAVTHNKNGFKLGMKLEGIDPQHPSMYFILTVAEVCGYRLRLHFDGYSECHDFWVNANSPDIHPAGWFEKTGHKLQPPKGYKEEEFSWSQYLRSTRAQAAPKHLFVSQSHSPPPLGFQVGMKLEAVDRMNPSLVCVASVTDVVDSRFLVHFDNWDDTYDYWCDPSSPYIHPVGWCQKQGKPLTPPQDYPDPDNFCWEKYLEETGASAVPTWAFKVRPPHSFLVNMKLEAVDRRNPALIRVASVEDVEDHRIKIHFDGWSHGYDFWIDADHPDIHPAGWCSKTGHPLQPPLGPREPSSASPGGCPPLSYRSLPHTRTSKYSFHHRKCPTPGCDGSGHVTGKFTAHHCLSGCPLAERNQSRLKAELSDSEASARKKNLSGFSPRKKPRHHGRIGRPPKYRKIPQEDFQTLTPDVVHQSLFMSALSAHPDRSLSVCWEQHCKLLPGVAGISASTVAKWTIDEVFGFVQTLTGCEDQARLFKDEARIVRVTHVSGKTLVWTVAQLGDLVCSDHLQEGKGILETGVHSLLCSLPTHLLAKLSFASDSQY
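AlphaScreen proximity signal between nickel-chelate acceptor and streptavidin donor beads (final 10 ug/mL) reports binding of 50 nM L3MBTL1 to 75 nM biotin-H3 K9me1 peptide; complex incubated with compounds 30 min at room temperature; cefsulodin titration as control.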
JMJD2A Tudor inh: JMJD2A Tudor domain (human) inhibition. Potency, µM (series often up to 114 µM), for the others: at the top dose activity change, negative = inhibition, usual class: inhibitors. O75164. AlphaScreen JMJD2A-Tudor / H3K4me3 peptide binding. actives 4.4% (n = 390,000); note: % is set by controls: 0 for no effect and ±100 for the full control effect; nearly all actives have a fitted effect of over 50% in size
* marks the source's active call; other numbers are inactive results; ? = inconclusive; . = no result given; ! = not confirmed by another sample; [ ] = dose if it differs, or a comment. Calls come from the whole dose curve; as a rule, active = well fitted curve in the direction sought with a large enough effect; inconclusive = small, poorly fitted or top-dose-only effect, or another doubt; inactive = no such curve, though single readings can be large; an effect the other way counts as inactive or inconclusive. Potency is the fitted concentration of half-maximal effect.

SMILES | G9a block | Sfp PPTase inh | HP1b binding inh | BAZ2B block | L3MBTL1 block | JMJD2A Tudor inh
Cn1c(=O)n(C)c2cc(S(=O)(=O)NCCOCCO)ccc21 | -11.8%[12.7 µM] | 17.8% | 13.2% | 3.0% | . | -8.6%
COc1ccccc1NC(=O)CN1CCN(CC(=O)Nc2ccc(S(N)(=O)=O)cc2)CC1 | 44.7µM* | 14.6% | 23.9% | 4.2% | . | -9.4%
O=C(Nc1nnc(-c2ccncc2)o1)c1ccc(Br)s1 | -26.3% | -6.4% | 33.0% | 70.8µM* | . | ?
COc1ccc(OC)c(CCNC(=O)CN2C(=O)COc3ccc(S(=O)(=O)N4CCC(C)CC4)cc32)c1 | -1.8%[59 µM] | . | 16.7% | -21.1% | . | -25.2%
COc1ccc(OCC(=O)c2c(O)c3ccccc3oc2=O)cc1 | 3.16µM* | 20µM* | 17.8µM* | ? | 8.7%[11.4 µM] | 20µM*
O=C(O)c1ccc2c(c1)C(=O)/C(=C\c1ccco1)C2=O | 8.91µM* | 22.4µM* | ? | 35.5µM* | 3.16µM* | 25.1µM*
COc1ccc(CC(=O)NNS(=O)(=O)c2cccc([N+](=O)[O-])c2)cc1OC | -1.3%[59 µM] | 19.8% | 14.0% | -0.4% | . | 2.3%
Cc1ccc([N+](=O)[O-])cc1S(=O)(=O)N1CCn2cccc2C1c1ccc(F)c(F)c1 (configuration not stated) | ? | . | -12.0% | ? | . | ?
Cc1ccc(C2C(C#N)=C(N)N(c3cccnc3)C3=C2C(=O)CCC3)s1 (configuration not stated) | 39.8µM* | -6.7% | 49.0% | ? | -14.7% | -31.6%
COc1cc2c3c(c1)c(N=NC(N)=S)c(O)n3C(C)(C)C=C2C | . | -1.8% | 5.9% | -19.4% | -9.5% | -21.0%
CCN(CC)S(=O)(=O)c1ccc2c(c1)N(CC(=O)NCc1ccccc1)C(=O)C1CCCCN21 (configuration not stated) | 16.8%[59 µM] | . | 30.2% | -2.8% | . | -1.7%
CCOC(=O)c1c(-c2ccc(C)o2)csc1NC(=O)CN1CCCCC1 | 39.8µM* | 7.94µM* | 20.7% | ? | -24.0% | 19.2%
CCC(NC(=O)Nc1ccc(OC)c(OC)c1)c1c(-n2cccc2)sc2c1CCN(C)C2 (configuration not stated) | ? | . | ? | 50.1µM* | . | ?
O=C1C=CC(=O)N1c1ccc(O)cc1 | 1µM* | 12.6µM* | ? | -4.6% | -2.4% | 39.8µM*
Cc1[nH]c2ccc(OCc3ccccc3)cc2c1CCN1C(=O)OC(C)(C)C1(C)O (configuration not stated) | 79.4µM* | -4.5% | -9.9% | ? | . | ?
COc1ccc(-c2cc(C(F)F)n3ncc(C(=O)Nc4c(C)n(C)n(-c5ccccc5)c4=O)c3n2)cc1 | -4.1% | 27.1% | 18.5% | -8.3% | 2.3% | 0.0%[11.4 µM]
COc1ccc(CCNC(=O)C(=O)NCC(c2ccco2)S(=O)(=O)c2ccc(C)cc2)cc1 (configuration not stated) | -0.7%[59 µM] | . | 49.3% | 0.4% | . | 1.6%
Oc1ccc(Br)cc1/C=N/Nc1nc(N2CCCCC2)nc(N2CCOCC2)n1 | 14.8% | 5.7% | 37.5% | -13.5% | -1.2% | -13.3%
NS(=O)(=O)c1cccc(NC(=O)CCSc2ccc(Cl)cc2)c1 | 1.41µM* | 6.1% | 43.6% | -5.7% | 7.0% | 9.0%
CCOc1ccc(OCC)c(NS(=O)(=O)c2c(C(=O)N3CCCCCC3)c(C)n(C)c2C)c1 | 9.8%[59 µM] | . | 12.4% | ? | . | -30.0%
O=C(O)c1cc2nccc(-c3ccco3)n2n1 | 50.1µM* | 10.1% | 16.9% | ? | . | 89.1µM*
CCCCn1cnc2cc(NCc3ccncc3)ccc21 | ? | 0.8% | 8.2% | -10.6% | -5.1% | ?
O=C(CN1CCN(c2ccc(F)cc2)CC1)NCc1ccc(F)cc1 | 4.7% | 7.9% | 24.4% | -23.5% | . | -5.7%
O=C(CSc1nnc(Cc2cccs2)n1Cc1ccco1)Nc1ccc(Br)cc1 | ? | 14.1µM* | -14.8% | -38.3% | -8.0% | -26.0%
CC(N)=NCCCC(N)C(=O)O (configuration not stated) | 23.2%[12.7 µM] | . | . | . | . | .
SMILES | G9a block | Sfp PPTase inh | HP1b binding inh | BAZ2B block | L3MBTL1 block | JMJD2A Tudor inh
Nc1nc(NC2CC2)c2ncn([C@H]3C=C[C@@H](CO)C3)c2n1 | ? | 3.7% | . | . | . | .
COc1ccc(N2CCN(c3oc(/C=C/c4cc(OC)c(OC)c(OC)c4)nc3C#N)CC2)cc1 | ? | . | -9.1% | ? | . | ?
CCOc1ccccc1C(=S)NC1CCCCC1 | 35.5µM* | 89.1µM* | 25.3% | 8.1% | -4.9% | -1.4%
c1ccc(-c2ccccc2OCCn2cncn2)cc1 | ? | -8.0% | 41.7% | -2.0% | 35.7% | 4.3%
CS(=O)(=O)c1ccc(C(=O)Nc2nc(-c3ccco3)c(-c3ccco3)s2)cc1 | 10µM* | . | 39.8µM* | 39.8µM* | 7.08µM* | ?
CCNC(=S)N/N=C1\C(=O)c2cccc3cccc1c23 | 2.7%[59 µM] | 5.8% | -1.6% | -10.2% | . | -17.4%
CCOc1ccccc1NC(=O)C(NCCc1ccc(OC)cc1)c1ccccc1 (configuration not stated) | . | ? | 83.2% | 50.1µM* | . | 24.5%
CCN(C(=S)Nc1cccnc1)c1ccccc1 | -36.9% | -20.4% | 18.1% | -17.4% | 13.9% | -2.8%
Nc1cc2c(cc1[N+](=O)[O-])-c1ccccc1C2=NO | . | . | ? | . | . | 28.2µM*
N=c1n(CCO)c2ccccc2n1Cc1ccccc1F | 4.9%[59 µM] | . | 22.6% | -2.5% | . | -9.3%
Cc1cccc(-n2c(CNC(=O)c3ccc(S(=O)(=O)N4CCCCC4)cc3)n[nH]c2=S)c1 | 7.08µM* | -1.1% | 28.1% | 2.3% | . | 35.5µM*
COc1ccc(N=C2C(=O)N3c4c(cccc42)C(C)=CC3(C)C)cc1 | 10µM* | -7.7% | 28.2µM* | 35.5µM* | -14.1% | 14.1µM*
CCC1(c2ccc(F)cc2)NC(=O)N(CC(=O)Nc2ccccc2C)C1=O (configuration not stated) | -7.0% | 6.8% | 6.3% | -5.3% | . | 70.8µM*
COc1ccc(N2C(=O)c3ccccc3NC2c2ccc(OC)c(COc3ccc(NC(C)=O)cc3)c2)cc1 (configuration not stated) | . | . | -6.2%[57 µM] | . | . | -5.4%[57.1 µM]
Fc1ccc(OCCCn2ccnc2)cc1 | 39.8µM* | -6.2% | ? | ? | -2.4% | 44.7µM*
COc1ccccc1-c1c(C)nn2c(C(F)(F)F)cc(-c3ccccc3)nc12 | 8.91µM* | . | -7.4% | ? | . | -34.0%
NC(=O)[C@@H]1CSSCCC(=O)N[C@@H](CCCCN=C(N)N)C(=O)NCC(=O)N[C@@H](CC(=O)O)C(=O)N[C@@H](Cc2c[nH]c3ccccc23)C(=O)N2CCC[C@H]2C(=O)N1 | -30.1%[12.7 µM] | 19.6% | . | . | . | .
